According to publication PMC10668032, “Altered binding affinity of SIX1-Q177R correlates with enhanced WNT5A and WNT pathway effector expression in Wilms tumor”:
In all, about 33,000 sequences were measured (“e-score”: median about -0.053, highest 2% from about 0.38 on). Shown is part of a subset that was picked to be rich in the highest values.

Target: T1, SIX1 homeodomain (reference allele) (human, UniProt Q15475 108-198)
T1 sequence: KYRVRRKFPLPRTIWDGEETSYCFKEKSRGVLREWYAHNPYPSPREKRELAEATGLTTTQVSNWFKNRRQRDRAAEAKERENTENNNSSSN
Experiment: universal protein binding microarray; Universal all-10-mer PBM (8x60K, AMADID 030236), 300 nM GST-tagged protein, Alexa Fluor 488 anti-GST; buffer, salt, pH and temperature not stated (as in Berger); high values mean tight binding
Conditions: protein: ivt; tags: N-terminal GST; dsDNA, one strand shown
Summary of the method: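 GST-tagged homeodomains were made by in vitro transcription/translation and quantified by anti-GST western blot against a recombinant GST standard curve. They were applied in duplicate at 300 nM final concentration to universal 'all 10-mer' protein binding microarrays (8×60K format). Binding was quantified as 8-mer E-scores with the Universal PBM Analysis Suite.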

Row | Sequence | binding signal [E-score]
1 | ACAGGTAT | 0.312 ± 0.0224
2 | ATCCGGAA | 0.295 ± 0.0493
3 | ATCATGTA | 0.257 ± 0.0225
4 | AGATATGG | 0.335 ± 0.0142
5 | GAATACCA | 0.278 ± 0.0281
6 | GGGTATAA | 0.375 ± 0.0497
7 | ATTAATCC | 0.316 ± 0.089
8 | CTGATCTA | 0.2567 ± 0.000955
9 | ATCGCACG | 0.2071 ± 0.000375
10 | GATTATAA | 0.165 ± 0.0198
11 | TCAATCCA | 0.163 ± 0.0587
12 | ATTATATG | 0.182 ± 0.0439
13 | ATATCTCA | 0.391 ± 0.0526
14 | TCCGATCA | 0.212 ± 0.00764
15 | GCCATATA | 0.215 ± 0.0356
16 | ATACGGGC | 0.278 ± 0.0276
17 | CGGCTCAC | 0.174 ± 0.0262
18 | ATCTGGGA | 0.196 ± 0.00724
19 | CGAATACG | 0.2 ± 0.0406
20 | AGATATTG | 0.311 ± 0.0669
21 | CTTATATC | 0.292 ± 0.0136
22 | GGTTTCGA | 0.172 ± 0.0592

Row | Sequence | binding signal [E-score]
23 | GAGATCCC | 0.378 ± 0.0279
24 | AGGGTGTC | 0.4355 ± 0.00243
25 | CCGACCCA | 0.155 ± 0.0833
26 | ACCCGGAA | 0.184 ± 0.00414
27 | CCATTATA | 0.177 ± 0.0248
28 | ACCGCGCG | 0.175 ± 0.0242
29 | CGATCCAG | 0.212 ± 0.123
30 | GATATCGC | 0.468 ± 0.0155
31 | GTATCTCA | 0.392 ± 0.0267
32 | CAGGACAC | 0.187 ± 0.0771
33 | ATGTAATA | 0.208 ± 0.032
34 | ATGATGCC | 0.157 ± 0.00805
35 | ATAGCACA | 0.169 ± 0.00707
36 | GAGGATAA | 0.278 ± 0.00471
37 | GATCGCGC | 0.197 ± 0.0401
38 | AATGTATC | 0.363 ± 0.0137
39 | AGTGAGAC | 0.198 ± 0.0551
40 | GCTTATCC | 0.304 ± 0.0229
41 | CCCATCCC | 0.154 ± 0.0727
42 | TACTACTA | 0.195 ± 0.0204
43 | ACGATCTC | 0.189 ± 0.0362
44 | ACGGGATA | 0.376 ± 0.00774

Row | Sequence | binding signal [E-score]
45 | AGGGATCG | 0.386 ± 0.0182
46 | ATATCGCG | 0.422 ± 0.0273
47 | AACCATCT | 0.154 ± 0.0503
48 | TATACGGA | 0.28 ± 0.0266
49 | AAGTATAC | 0.338 ± 0.0623
50 | CGTATTAC | 0.26 ± 0.0203
51 | GATATTGA | 0.287 ± 0.088
52 | ATACCAAA | 0.317 ± 0.0247
53 | CGTATAGC | 0.185 ± 0.0242
54 | GCCAGATA | 0.213 ± 0.0509
55 | ATCCATCG | 0.246 ± 0.0374
56 | CTTTGATC | 0.213 ± 0.0316
57 | AATACCGT | 0.318 ± 0.04
58 | TACTGATA | 0.418 ± 0.0125
59 | GGGATAAC | 0.303 ± 0.0153
60 | TCATCGGA | 0.176 ± 0.0293
61 | CCTATTGA | 0.187 ± 0.0453
62 | GATTGATA | 0.381 ± 0.046
63 | ATATTAGG | 0.257 ± 0.0151
64 | AGCTATAT | 0.2 ± 0.0474
65 | AGATAATA | 0.245 ± 0.114
66 | ATATCATA | 0.442 ± 0.0274

Row | Sequence | binding signal [E-score]
67 | AATCCGAG | 0.237 ± 0.07
68 | AGCGATAT | 0.42 ± 0.0465
69 | CGTATATC | 0.336 ± 0.0303
70 | ATCTCGGG | 0.272 ± 0.0234
71 | ACTATATA | 0.247 ± 0.0141
72 | AGGGTATA | 0.407 ± 0.0114
73 | TAGTATAA | 0.199 ± 0.033
74 | GAAAGATA | 0.324 ± 0.096
75 | AATCCCGA | 0.223 ± 0.0516
76 | CATACACG | 0.157 ± 0.0344
77 | TATGCATA | 0.202 ± 0.0575
78 | ACCCGGAT | 0.411 ± 0.0469
79 | ACACCTGG | 0.172 ± 0.0558
80 | GTGATCTA | 0.2979 ± 0.000552
81 | GATACCGC | 0.461 ± 0.0131
82 | CTAATATC | 0.339 ± 0.0352
83 | AGATCGGG | 0.294 ± 0.0193
84 | CCTATCAC | 0.387 ± 0.0097
85 | ATTAATCG | 0.16 ± 0.0622
86 | TCATATCA | 0.418 ± 0.0507
87 | TCTACCCA | 0.221 ± 0.0189
